Several values for one entry are separate records, joined by “and”; a condition that tells them apart may be missing. Identical values can stand only once. In all, about 310,000 compounds went through this assay and about 1,900 (0.61%) were called active. Inconclusive results (about 8%) are left out. The call rests on the fitted dose curve; tested in A549 cells. Many of the other results were omitted from the sample, so actives are more common in it than they were. A structure can be active in one record and inactive in another.
Assay: qHTS for Stage-Specific Inhibitors of Vaccinia Orthopoxvirus: mCherry Reporter Primary qHTS; further: nearly all actives have a fitted effect of over 35% in size
Conditions: Vaccinia virus mCherry reporter infection, fluorescence; series mostly up to 36.5 µM; activity change, negative = inhibition: at the top concentration
On the % scale 0 is the no-effect control and ±100 the full control effect; potency means the concentration at half of the fitted maximal effect.

Row | Structure (SMILES) | Potency | activity change, negative = inhibition | outcome
1 | COc1cccc(NC(=O)C2(C)CCN2C(=O)CCC2CCCC2)c1 (configuration not stated) |  |  | inactive
2 | Cc1ccc(S(=O)(=O)N2CCN(c3ncnc4ccccc34)CC2)cc1 |  |  | inactive
3 | CC(C)=C(NC(=O)c1ccccc1)C(=O)N/N=C(\C)c1ccccc1O |  | -21.4% (inactive) | 
4 | CN(C)c1ccc(/C=C/C(=O)c2ccc(O)cc2)cc1[N+](=O)[O-] | 15.8 µM (active) |  | 
5 | COc1ccc(OCC(O)CNCCNc2nccc(C(F)(F)F)n2)cc1 (configuration not stated) |  | -2.52% (inactive) | 
6 | O=C(OCc1ccccc1)N1CCC2CC1c1cc(N3CCN(S(=O)(=O)c4cc(Cl)cc(Cl)c4)CC3)ccc12 (configuration not stated) |  |  | inactive
7 | Cc1cccc(CNC(=O)c2sc(=O)n(Cc3ccccc3C)c2C)c1 |  | 2.08% (inactive) | 
8 | CCN1CCN(c2ncnc3c2cnn3-c2ccc(C)c(C)c2)CC1 |  | -9.72% (inactive) | 
9 | CCN(CC)S(=O)(=O)c1ccc(N2CCCC2)c(NC(=O)c2ccc([N+](=O)[O-])o2)c1 | 14.1 µM (active) |  | 
10 | COc1cc(C(=O)N[C@@H](C)C(=O)NCc2ccco2)cc(OC)c1OC |  |  | inactive
11 | CCc1ccc2c(c1)C1(NN=C(c3ccccc3)S1)C(=O)N2 (configuration not stated) | 14.1 µM (active) |  | 
12 | COc1ccc(-c2cc3nc(NCCOc4ccccc4)ccn3n2)cc1 |  | 18.9% (inactive) | 
13 | S=C(NCc1cccnc1)Nc1ccc(Cl)cc1Cl |  |  | inactive
14 | CC1Cc2ccccc2N1S(=O)(=O)c1c(N)n(C)c(=O)n(C)c1=O (configuration not stated) |  |  | inactive
15 | C=CC[C@@H](CC(=O)N[C@@H](CO)Cc1ccccc1)C(=O)N[C@H](COC(=O)[C@H](CC=C)CC(=O)OC(C)(C)C)Cc1ccccc1 |  | -14.1% (inactive) | 
16 | COc1ccc(-c2coc3c(C(=O)NC(C)C)cccc23)c(C)c1 |  |  | inactive
17 | COc1cc(C)c(CN2CCN(C(=O)CCC(=O)c3ccc(C)s3)CC2)cc1OC |  | -4.2% (inactive) | 
18 | COc1cc2nc(N3CCCN(C)CC3)nc(NC(C)C)c2cc1OC |  | -17.2% (inactive) | 
19 | O=C(c1ccc(CS(=O)Cc2ccccc2Cl)o1)N1CCN(c2ccccc2)CC1 (configuration not stated) |  | -6.54% (inactive) | 
20 | CCN(CC)S(=O)(=O)c1ccc(N2CCN(C)CC2)c(NC(=O)Nc2ccccc2F)c1 |  |  | inactive
21 | CC1(C)OC(=O)C2=C(C[C@@H](C3CC3)O[C@H]2CCc2cccc(Cl)c2)O1 |  | -11% (inactive) | 
22 | CCNc1nc(NCC)nc(N/N=C/c2ccc(O)c(OC)c2)n1 |  | -15.6% (inactive) | 
23 | CCOc1ccc(/C=N/NC(N)=S)cc1 | 1 µM (active) |  | 
24 | COc1ccc(-c2nnc(SCc3cccnc3)o2)cc1 |  | -12.4% (inactive) | 
25 | CCCCOc1ccc(C(=O)NO)cc1 |  | -10.8% (inactive) | 
26 | O=C(N/N=C/c1ccccc1O)/C(=C/c1ccccc1)CCO | 7.08 µM (active) |  | 

Row | Structure (SMILES) | Potency | activity change, negative = inhibition | outcome
27 | COc1ccc(-c2nnc(-c3ccc4ccccc4c3)o2)cc1 |  |  | inactive
28 | CN(C)S(=O)(=O)c1cccc(NC(=O)COC(=O)/C=C/c2cccs2)c1 |  | -12.8% (inactive) | 
29 | CCc1nc2ccc(C(=O)NCc3ccc(OC)cc3)cn2c1N(CC)Cc1cccc(Br)c1 |  |  | inactive
30 | O=C(NC(c1ccc(Cl)cc1)c1cnccn1)C1CCN(Cc2ccc(Cl)cc2)CC1 (configuration not stated) |  | -18.8% (inactive) | 
31 | COc1cccc(C(O)c2nc(-c3ccc(C)c(C)c3)cs2)c1 (configuration not stated) |  | 1.77% (inactive) | 
32 | CN(C(=O)CN1CCN(c2cc(-c3ccc(OCc4ccccc4)cc3)ncn2)CC1)c1ccccc1 | 7.94 µM (active) |  | 
33 | CCN1C(=O)[C@H]2[C@@H](c3ccc(C(F)(F)F)cc3)N[C@]3(CCCN(Cc4ccc(Br)cc4)C3=O)[C@H]2C1=O |  | -26.8% (inactive) | 
34 | CCC(C)N1C(=O)S/C(=C/c2ccc(Sc3nc4ccccc4[nH]3)o2)C1=O (configuration not stated) | 12.6 µM (active) |  | 
35 | CCOC(=O)c1cc2cc(OC)ccc2n1C1CCN(C)CC1 |  | -10.5% (inactive) | 
36 | OC[C@@H]1CN(Cc2ccc(F)cc2)C[C@H](n2cnc3c(NC4CCCC4)ncnc32)O1 |  | -6.71% (inactive) | 
37 | CCOC(=O)N/N=C/c1cccnc1 |  | -7.27% (inactive) | 
38 | O=C(Nc1ccccn1)C1CCN(S(=O)(=O)c2ccccc2)CC1 |  | 14.8% (inactive) | 
39 | C/C(=N\NC(=O)c1ccccc1C)c1ccc(N2CCOCC2)cc1 |  | -16% (inactive) | 
40 | C(=Nc1ccc(/C=C/c2ccnc3ccccc23)cc1)Nc1ccc(/C=C/c2ccnc3ccccc23)cc1 |  | -8.7% (inactive) | 
41 | COc1ccc(Cc2nnc(N/N=C/c3ccccc3O)[nH]c2=O)cc1OC | 1.26 µM (active) |  | 
42 | O=C(c1ccccc1)N1CCN(c2cc(-c3ccccc3)nc3cc(-c4cccc(Cl)c4)nn23)CC1 |  | -23.1% (inactive) | 
43 | COc1ccc2sc(-c3ccc(N(C)C)cc3)c(-c3ccc4cc[nH]c4c3)c2c1 |  | -13.9% (inactive) | 
44 | Oc1ccc(N=Nc2nccs2)c(O)c1 | 3.98 µM (active) |  | 
45 | CCc1cc(C(=O)N(CC)CC(=O)Nc2c(F)cccc2F)sc1C |  |  | inactive
46 | CCc1ccc2c(c1)NC(=O)C2(C)Cc1ccc(OC(F)(F)F)cc1 (configuration not stated) |  | 9.47% (inactive) | 
47 | COc1ccc2[nH]c3c(C)c4cc[n+](C)cc4c(C)c3c2c1 | 11.2 µM (active) |  | 
48 | CC(C)C1CCN(C(=O)C2CCC(=O)N(C3CCCCCC3)C2)CC1 (configuration not stated) |  | -22.2% (inactive) | 
49 | CN1CCN(c2ccc3c(c2)OC[C@H](Cc2ccccc2)NS3(=O)=O)CC1 |  | 32.8% (inactive) | 
50 | COc1cccc(C(=O)Nc2nc3ccc(S(C)(=O)=O)cc3s2)c1 |  | -13% (inactive) | 
51 | COc1ccc(NS(=O)(=O)c2ccc(NC(=S)NC(=O)/C=C/c3ccc(C)cc3)cc2)nn1 |  | -23.6% (inactive) | 
52 | COC(=O)[C@]12CCCCC=C1N(Cc1ccco1)C(=O)[C@H](CC(=O)NCCCCc1ccccc1)C2 |  | 8.49% (inactive) | 

Row | Structure (SMILES) | Potency | activity change, negative = inhibition | outcome
53 | COc1cccc(/C=N/Nc2ncc(C(F)(F)F)cc2Cl)c1O | 11.2 µM (active) |  | 
54 | CC(C)C1N=C2c3ccccc3N=C(SCC(=O)c3ccc(O)c(O)c3)N2C1=O (configuration not stated) | 11.2 µM (active) |  | 
55 | CC1(C)CCSC(/C=C/c2ccccc2)=N1 | 11.2 µM (active) |  | 
56 | CC(C)Nc1ncnc2c1ncn2[C@H]1CN(Cc2ccncc2)C[C@@H](CO)O1 |  | 37.1% (inactive) | 
57 | Cc1nc2c(OCc3ccc(Cl)cc3)cccn2c1N(C)Cc1cccs1 |  | 13.2% (inactive) | 
58 | CC1(C(=O)O)CCCN(C(=O)/C=C/c2ccccc2)C1 (configuration not stated) |  | 6.42% (inactive) | 
59 | c1ccc2c(c1)[I+]c1ccccc1-2 | inactive and 12.6 µM (active) |  | 
60 | CC(=O)Nc1cccc(Nc2nc(-c3cccs3)nc3ccccc23)c1 | 7.08 µM (active) |  | 
61 | CC(C)C[C@H]1CNC(=S)N1C[C@H]1CCCN1C[C@H](Cc1ccc(O)cc1)N1C[C@H](Cc2ccc(O)cc2)N(CC2CCCCC2)C1=S |  | -18.3% (inactive) | 
62 | O=C(Nc1ccccc1)c1ccc2c(c1)OCCCO2 |  | -14.5% (inactive) | 
63 | CCOc1cc(/C=C2\SC(N3CCCC(C)C3)=NC2=O)ccc1O (configuration not stated) | 11.2 µM (active) |  | 
64 | CC(=O)C1=CCC(c2ccccc2)N(S(=O)(=O)c2ccc(C)cc2)C1 (configuration not stated) |  |  | inactive
65 | COC(=O)c1ccccc1N=NNc1ccc([N+](=O)[O-])cc1 |  | -7.96% (inactive) | 
66 | Cc1ccc(S(=O)(=O)Nc2nc(C)cc(N/N=C/c3ccc(O)cc3)n2)cc1 |  | -6.98% (inactive) | 
67 | CN(C)c1ccc(/C=C2\C=Cc3ccccc32)cc1Br |  | -17.2% (inactive) | 
68 | NC(=O)Nc1ccc(/C=C/c2ccnc3ccccc23)cc1 |  | 21.3% (inactive) | 
69 | CCCNC(=O)C1(C)CCCN(C(=O)c2oc3ccccc3c2C)C1 (configuration not stated) |  | 3.6% (inactive) | 
70 | COc1ccc(NC(=O)c2nc(-n3nc(C)cc3C)ccc2Cl)cc1Cl |  | -18.6% (inactive) | 
71 | O=C(NCCOc1ccccc1)N1[C@H]2CC[C@@H]1C=C(c1ccc(F)cc1OCc1ccccc1)C2 |  |  | inactive
72 | Cc1cc(NC(=O)CSc2nc3c(cc2C#N)CCCCC3)no1 |  | -10% (inactive) | 
73 | CC1(Oc2ccc(Cl)cc2)CCN(Cc2csc3ccccc23)C1 (configuration not stated) |  | -6.34% (inactive) | 
74 | O=C(CSc1nnc(CNC(=O)c2ccc(F)cc2)o1)Nc1ccc2c(c1)OCO2 |  | -8.65% (inactive) | 
75 | Cc1cc(C(=O)CCC(=O)NNC(=O)c2ccccc2O)c(C)s1 |  | -14.3% (inactive) | 
76 | CCc1nc2ccc(C(=O)Nc3cc(-c4ccccc4)ccc3OC)cn2c1N(CC)CC(=O)N(C)C |  | -14.5% (inactive) | 
77 | Cc1cc(C)nc(N/N=C/c2c(CO)cnc(C)c2O)n1 | 12.6 µM (active) |  | 
78 | Cc1cc(C)nc(N/N=C/c2ccncc2)n1 |  | -2.46% (inactive) | 

Row | Structure (SMILES) | Potency | activity change, negative = inhibition | outcome
79 | Cc1ccc(C)c(S(=O)(=O)n2nc(C)c(S(=O)(=O)N3CCC(C)CC3)c2C)c1 |  | 7.85% (inactive) | 
80 | CN(Cc1cccc2ncccc12)C(=O)c1cnn(-c2nccc(-c3ccccc3F)n2)c1C1CC1 | 5.62 µM (active) |  | 
81 | CC(OC(=O)c1ccc(Cl)cc1O)C(=O)NCCC1=CCCCC1 (configuration not stated) |  |  | inactive
82 | COc1ccc(CNC(=O)C[C@H]2C[C@H](C(=O)N3CCOCC3)[C@@]3(CCC4CCCC4)c4[nH]c5ccc(Cl)cc5c4CCN3C2=O)cc1OC |  | -27.5% (inactive) | 
83 | Cc1cc(N/N=C\c2ccc(Br)cc2)nc(-n2nc(C)cc2C)n1 | 2.24 µM (active) |  | 
84 | Cc1cccc(N2CCN(c3ccc(NC(=O)/C=C\C(=O)O)cc3)CC2)c1 |  | -0.733% (inactive) | 
85 | CC1CCN(C2=NC(=O)/C(=C/c3ccc(O)cc3)S2)CC1 |  | -10.7% (inactive) | 
86 | O=C(CSc1cccc2cccnc12)N/N=C/c1cccnc1 | 11.2 µM (active) |  | 
87 | Cc1ccccc1-n1c(SCC(=O)NCc2cccs2)nnc1-c1ccncc1 |  | -3.57% (inactive) | 
88 | CN(C)C(=O)CCc1ccc2c3c([nH]c2c1)[C@]1(CCC2CCCC2)[C@@H](C(=O)N2CCOCC2)C[C@H](CC(=O)NCc2ccco2)C(=O)N1CC3 |  | 2.15% (inactive) | 
89 | CCOc1ccc(OCc2ccc(C(=O)N(C)c3ccccc3)o2)cc1 |  | -11.1% (inactive) | 
90 | COC(=O)[C@]12CCCCC=C1N(Cc1ccco1)C(=O)[C@H](CC(=O)NCC1CCCCC1)C2 |  | 32.7% (inactive) | 
91 | O=C(NCCOc1ccccc1)c1ccccc1F |  | -10.6% (inactive) | 
92 | COc1c(C)c2c(c(O)c1C/C=C(\C)CCC(=O)O)C(=O)OC2 | 5.62 µM (active) and 4.47 µM (active) |  | 
93 | S=C(c1ccccc1)N1CCCC1 |  | -10.8% (inactive) | 
94 | CN(C(=O)c1cccc(NC(=O)Cc2ccc(NC(=O)C3CCN(C(=O)C4CCCCC4)CC3)cc2)c1)C1CCC1 |  | 0.303% (inactive) | 
95 | COC(=O)C1=CN(Cc2ccc(OC)c(OC)c2)C=C(C(=O)OC)C1c1cccs1 |  | -12.4% (inactive) | 
96 | O=C(CCCN1C(=O)C(c2ccccc2)Oc2cccnc21)Nc1ccccc1Br (configuration not stated) |  |  | inactive
97 | CN(C)c1ccc(C=Nc2ccc(/C=C/c3ccnc4ccccc34)cc2)cc1 |  | 25.4% (inactive) | 
98 | Cc1ccc(C(=O)NC(C)C(c2cccs2)N2CCOCC2)cc1C (configuration not stated) |  |  | inactive
99 | O=C1N=C(N2CCCC2)S/C1=C\c1cccc(Br)c1 |  | -2.62% (inactive) | 
100 | COc1ccc(-c2nnc(SC(C)C#N)o2)cc1 (configuration not stated) | 11.2 µM (active) |  | 
101 | COC(=O)c1cc(-c2cccs2)nc2ccccc12 |  |  | inactive
102 | Cn1nccc1CNC(=O)c1ccnn1C |  | -16.4% (inactive) | 
